Source: PubChem
HSF1 inhib = HSF1 inhibition; NIH3T3-HGL HSE-luciferase, MG132-induced, luminescence 8 h; stronger effect = lower value; activity change, negative = inhibition, % at 7.5 µM (by protocol); 0.77% of 300,000 active; AID 2098;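 active means more than half of replicate wells show activity change below -50%, luminescence cut by over half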;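 further: luciferase reports HSF-1 transcriptional activity via heat shock element; 0% = median of DMSO wells and -100% = zero luminescence signal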
GAA850 FXN act = frataxin GAA850 promoter activation; HEK293 lucGAA850 FXN promoter luciferase reporter, 24 h; percent of 10 µM SAHA response; activation, % at 6 µM; 0.56% of 360,000 active;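 active means activation above the average of all compounds screened plus 3 SD, cutoff fixed separately per campaign, cut at about 7.5% in these data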;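 further: 0% = DMSO wells and 100% = 10 µM SAHA wells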
AHR activator = activators of human aryl hydrocarbon receptor. P35869. 2.5% of 320,000 active. activation, % at 5 µM. AHR-responsive luciferase reporter cells, luminescence; in the data active means activation above about 47%;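 further: 0% = vehicle wells and 100% = reference agonist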
NR0B1 inh = inhibits human nuclear receptor DAX1; P51843; HEK293 Gal4-DAX1 luciferase reporter, luminescence; inhibition, % at 6.75 µM; 0.99% of 340,000 active; AID 504766;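 active means inhibition above the mean over all tested compounds plus 3 SD, cut at about 4.2% in these data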;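 further: 0% = DAX1-transfected cells with DMSO and 100% = empty-vector control cells with DMSO; inhibition shows as a rise in luminescence from relieved DAX1 repression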
Target sequence (P51843 207-470 limits assumed): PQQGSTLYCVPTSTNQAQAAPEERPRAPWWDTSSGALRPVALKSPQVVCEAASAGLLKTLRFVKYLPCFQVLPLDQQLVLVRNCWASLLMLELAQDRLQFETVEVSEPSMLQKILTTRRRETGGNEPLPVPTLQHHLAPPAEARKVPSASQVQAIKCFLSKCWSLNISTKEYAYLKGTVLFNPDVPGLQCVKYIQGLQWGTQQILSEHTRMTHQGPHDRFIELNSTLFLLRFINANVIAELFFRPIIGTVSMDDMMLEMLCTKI
HSF-1 act = increases HSF-1 driven luciferase reporter signal | 1.7% of 300,000 active | activation, % at 9 µM | NIH3T3-HGL HSF-1 luciferase reporter, MG132, 8 h; 100% = twice DMSO control signal | AID 504408;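 active means mean replicate activation of at least 50% with a set share of replicates each reaching 50%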;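 further: 0% = median of the neutral control wells and 100% = twice that signal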
* = called active by the depositor; ? = inconclusive; . = not tested or not shown. Most compounds without a hit are left out; they make up all but 5.4% or so of the library.

SMILES	HSF1 inhib	GAA850 FXN act	AHR activator	NR0B1 inh	HSF-1 act
C=C(C)CN(CC)C(=O)CC1C(=O)NCCN1C (centres undefined)	-2	2	-1	1	-25
CC(C)C(=O)N1CCC1(C)C(=O)Nc1cccc(Oc2ccccc2)c1 (centres undefined)	.	1	.	.	.
CCCCCCC(=O)Nc1nc(C)c(-c2csc(Nc3ccccc3OC)n2)s1	0	0	69*	0	0
COc1ccc(-c2csc(NC(=S)NC(=O)c3ccco3)n2)cc1	29	3	6	1	52*
CC(C)NC(=O)/C(C#N)=C/c1ccc(N(C)C)o1	2	2	-4	5.0*	0
CC(=O)N1CCN(S(=O)(=O)c2cccc(C(=O)Nc3ccc4c(c3)OCO4)c2)CC1	-4	1	12	0	2
Cc1nnc(N/N=C\c2ccc(-c3ccccc3[N+](=O)[O-])o2)n1N	36	1	61*	1	80*
Cc1cccc(-n2cc(-c3ccc([N+](=O)[O-])cc3)[nH]c2=S)c1	28	2	25	3	71*
Cc1c(/C=N/NC(=O)c2cccnc2)c2ccccn2c1C(=O)c1ccc(F)cc1	0	.	73*	.	-18
O=C(Nc1ccc(OC(F)F)cc1)c1cc(S(=O)(=O)N2CCOCC2)ccc1N1CCCC1	.	1	.	0	.
CCOc1nc(Nc2ccc(OC)cc2)nc(OCC)n1	2	3	13	1	20
S=P(N1CC1)(N1CC1)N1CC1	.	-1	-2	-2	.
CCc1nnc(NC(=O)CN2CCN(Cc3ccccc3Cl)CC2)s1	-2	1	0	2	3
O=[N+]([O-])c1ccc2c(c1)nc1n2CCN(C2CCCCC2)C1	22	4	3	2	53*
COc1ccc(C2=NOC(CN3C(=O)c4ccccc4S3(=O)=O)C2)cc1 (centres undefined)	40	4	2	1	72*
O=C(CSc1ccc(F)cc1)Nc1ccc(Br)cc1	47	4	-1	2	102*
Cc1ccc([N+](=O)[O-])c(OCCCN2CCC(Cc3ccccc3)CC2)c1	-60*	-5	0	-1	-71
Cn1c(=O)n(C)c2cc(NC(=O)CSc3nc4ccccc4c(=O)[nH]3)ccc21	0	2	0	4.7*	-1
COC(=O)c1ccccc1NC(=O)Nc1ccc2c(c1)OCO2	-3	2	5	0	8
COC(=O)C1Cc2ccccc2CN1S(=O)(=O)c1ccc(F)cc1 (centres undefined)	0	1	0	1	-1
O=C(N=Nc1c(O)[nH]c2ccccc12)c1ccc(CN2CCOCC2)cc1	-4	2	1	2	0
CC(=O)Nc1cc(NC(C)=O)c(N=Nc2ccccc2)cc1C	8	2	-3	4.7*	3
Oc1ccccc1C=Nc1cccc2ccccc12	-13	1	21	2	-4
COc1ccccc1NS(=O)(=O)c1cc([N+](=O)[O-])ccc1N/N=C/c1c[nH]c2ccccc12	3	-2	16	0	22
CCOC(=O)c1c(N/N=C/c2cccnc2)n[nH]c1C	12	-1	52*	5.3*	14
SMILES	HSF1 inhib	GAA850 FXN act	AHR activator	NR0B1 inh	HSF-1 act
CC1CN(C(=O)CCC(=O)NCc2ccccn2)c2ccccc2O1 (centres undefined)	-1	1	1	1	33
Cc1nc(SCC(=O)Nn2c(-c3ccccc3)nc3ccccc3c2=O)n[nH]1	0	-1	74*	0	-7
Cc1c(C(=O)NCc2ccccn2)oc2ccc(Br)cc12	24	3	48*	2	47
COC(=O)c1c(-c2ccccc2)c[nH]c1C	12	5	4	4.8*	25
CCOC(=O)c1c(C)[nH]c(C(=O)Nc2ccc(C)c(Cl)c2)c1C	33	.	-12	.	63*
C[C@H]1CN([C@@H](C)CO)C(=O)CCCn2cc(nn2)CO[C@@H]1CN(C)S(=O)(=O)c1cccc(F)c1	.	0	.	1	.
C=CCn1c(Cc2cccs2)nnc1SCC(=O)c1cccc(Br)c1	6	1	12	-1	6
CCn1c(=O)c(-c2nc3ccccc3[nH]2)c(O)c2ccccc21	3	.	69*	.	-10
CN(C)c1ccc(/C=N/NC(=O)c2ccccn2)cc1	5	0	33	1	22
O=C(CN1CCOCC1)N/N=C/C(Br)=C\c1ccccc1	11	3	3	1	31
Cc1nn2c(nc(N3CCOCC3)c3ccccc32)c1C=C(C#N)C#N	-2	3	4	-1	-6
Cn1c(N)c(C(=O)CSc2nc3ccccc3c(=O)n2Cc2ccccc2)c(=O)n(C)c1=O	6	1	2	-1	20
C/C(CC(=O)Nc1cccc2c1CCCC2)=N\NC(=O)c1cccc2ccccc12	4	-2	8	1	1
NC(=O)CSc1nnc(Cn2cnc3ccccc32)o1	-6	1	1	4.2*	-10
COc1ccc(-c2csc(Nc3ccccc3)[n+]2Cc2ccccc2)cc1	-3	0	15	1	1
C/C(=N\Nc1nc(C(C)(C)C)cs1)c1ccccc1	35	4	46	6.6*	45
c1ccc(Cn2nnnc2C(c2cccnc2)N2CCN(c3ccccc3)CC2)cc1 (centres undefined)	-5	0	79*	0	12
Cc1noc(C)c1NC(=O)N(C)C[C@H]1OCCCC[C@@H](C)Oc2ccc(NC(=O)Nc3ccc(F)cc3)cc2C(=O)N([C@@H](C)CO)C[C@H]1C	.	1	.	5.1*	.
O=C(Cc1c[nH]c2ccccc12)NCC(=O)Nc1ccc(F)c(F)c1F	.	0	27	1	.
COc1cc(C(=O)Nc2ccc(C(N)=O)cc2)c([N+](=O)[O-])cc1OC	-13	1	1	3	5
O=C(CCC1CCCN(C(=O)c2ccc3cc[nH]c3c2)C1)NCc1ccc(F)c(F)c1 (centres undefined)	24	1	5	-1	57*
C/C(=N\NC(N)=S)C1=CCC2C3CC[C@H]4CC(O)CC[C@]4(C)C3CC[C@]12C (some centres undefined)	25	2	7	-2	51*
CSC(=S)N/N=C/c1ccc(N(C)C)cc1	23	2	51*	-1	?
O=C(Nc1nc2ccccc2[nH]1)c1ccccc1F	-75*	-16	3	-5	-73
Cc1cccc(C)c1NC(=O)CNC(=O)C(C)N1CCCCC1 (centres undefined)	.	0	1	0	.
COc1ccc(S(=O)(=O)N(CC(=O)Nc2ccc3c(c2)OCO3)c2ccccc2OC)cc1	-7	-3	47*	0	6
CCOC(=O)c1c(S(=O)(=O)NCCCc2ccco2)c(C)n(C)c1C	-6	1	0	1	-13
CCn1c(NCc2ccc(N(C)C)cc2)nc2ccccc21	8	0	24	0	16
COc1ccc(-c2cc(C(=O)NC(Cc3cc4ccccc4[nH]3)C(=O)O)c(C)o2)cc1OC (centres undefined)	-7	4	15	-1	-10
